MEX-5 binding = MEX-5 zinc finger RNA-binding disruptors – biochemical, C. elegans, fluorescence polarization, MLPCN library, primary screen | Zinc finger protein mex-5 (Caenorhabditis elegans), Q9XUB2 | MEX-5/FITC-TCR2 RNA binding; active compounds read low | activity score (negative = inhibition of binding), % at 10 µM | 300,000 tested, 0.38% active;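 active = inhibition past about -25% in most replicates, and total fluorescence under double the plate's negative control median, limit read from the data; inconclusive = replicates evenly split on the limit, or fluorescence at least double controls; inactive = too little inhibition in most replicates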;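 also: 0% = DMSO and -100% = 5 µM competing unlabeled TCR2 RNA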
GLD-1 RNA inh = GLD-1/TGE RNA complex disruptors, primary screen, biochemical, fluorescence polarization; purified GLD-1 + fluorescein TGE RNA; inhibition, % at 5.96 µM; 320,000 tested, 0.44% active; AID 2280, 2010;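 active = percent inhibition above a per-plate cutoff, the plate mean of test compounds plus 3 SD, cut at about 30% in these data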;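 also: 0% = DMSO wells with GLD-1 and probe and 100% = wells lacking GLD-1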
Target sequence (Q17339 whole entry, looked up): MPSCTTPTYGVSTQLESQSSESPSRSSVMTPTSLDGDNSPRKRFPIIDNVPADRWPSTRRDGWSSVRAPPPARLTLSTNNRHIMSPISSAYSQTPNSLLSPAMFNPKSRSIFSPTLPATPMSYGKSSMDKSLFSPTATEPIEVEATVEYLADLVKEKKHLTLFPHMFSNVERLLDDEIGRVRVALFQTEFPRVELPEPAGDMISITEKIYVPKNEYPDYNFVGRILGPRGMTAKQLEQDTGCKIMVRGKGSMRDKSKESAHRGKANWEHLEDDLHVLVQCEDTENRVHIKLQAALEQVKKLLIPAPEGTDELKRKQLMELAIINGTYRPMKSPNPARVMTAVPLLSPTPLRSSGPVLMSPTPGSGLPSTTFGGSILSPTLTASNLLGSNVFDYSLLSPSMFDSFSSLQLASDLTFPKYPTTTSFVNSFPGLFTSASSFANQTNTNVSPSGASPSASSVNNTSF
CR mimetic SO = reduction of superoxide in aged yeast, primary screen, HTS; S. cerevisiae aged cells, superoxide DHE fluorescence; active compounds read low; superoxide response (% of plate mean), % at 10 µM; 330,000 tested, 0.18% active;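 active = superoxide response under a set limit, about three screen SD below normal, cut at about 65% in these data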;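 also: yeast aged for seven days with compound at 30 °C before DHE staining; 100% = average MFI of all compound-treated wells on the plate with controls excluded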
LANA-H2B inh = blockers of LANA interaction with H2A/H2B – biochemical, FP readout, HTS, primary screen; Protein LANA1 (Human herpesvirus 8 type P (isolate GK18)), Q9QR71; cell-free LANA-H2A/H2B peptide, fluorescence polarization; inhibition, % (no concentration beside the values); 320,000 tested, 0.6% active; in the data active = inhibition mostly above about 10%, no sharp cut-off; inactive = mostly below about 6.7%
MCL1-BIM inh = inhibitors of MCL1 binding to BIM-BH3, primary screen, biochemical, fluorescence polarization; inhibition, % at 10.9 µM; 320,000 tested, 0.68% active; GST-MCL1 / FITC-Bim-BH3 fluorescence polarization;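 active = inhibition above the mean inhibition of all tested compounds plus 3 SD, set per campaign, cut at about 40% in these data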;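 also: 0% = DMSO wells and 100% = unlabeled Bim-BH3 peptide control; higher means more loss of mP so more displacement of Bim peptide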
BCLXL inh = inhibitors of human Bcl-xL, primary screen, biochemical, fluorescence polarization, HTS. 320,000 tested, 0.7% active. Bcl-2-like protein 1 (Homo sapiens), Q07817. GST-Bcl-xL / FITC-Bim BH3 peptide fluorescence polarization. AID 2129, 2009. inhibition, % at 10.9 µM;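 active = inhibition above the mean of all tested compounds plus 3 SD, cutoff set per campaign, cut at about 30% in these data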;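 also: 0% = DMSO wells and 100% = unlabeled Bim-BH3 peptide competitor; inhibitors lower millipolarization by displacing the labeled peptide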
Target sequence (Q07817 whole entry, looked up): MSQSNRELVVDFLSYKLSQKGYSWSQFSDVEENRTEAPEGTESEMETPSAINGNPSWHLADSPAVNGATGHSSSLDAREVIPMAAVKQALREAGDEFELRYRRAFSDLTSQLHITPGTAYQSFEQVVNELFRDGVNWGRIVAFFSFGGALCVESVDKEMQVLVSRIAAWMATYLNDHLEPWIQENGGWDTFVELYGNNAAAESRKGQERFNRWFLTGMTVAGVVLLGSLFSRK
BCLXL inh confirm = Bcl-xL inhibitors blocking Bim BH3 binding, confirmation, counter-screen for MCL1 inhibitor project, biochemical, fluorescence polarization; shares compounds with MCL1-BIM inh; GST-Bcl-xL / FITC-Bim BH3 peptide FP binding; inhibition, % at 10.9 µM; 1,700 tested, 54% active; AID 2166, 2009;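 active = inhibition above a cutoff equal to the mean inhibition of all tested compounds plus 3 SD, cut at about 30% in these data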;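 also: 0% = DMSO wells and 100% = unlabeled Bim BH3 control peptide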
MCL1 BIM confirm = inhibitors of MCL1 binding to BIM-BH3, confirmation, biochemical, fluorescence polarization, triplicate. 1,700 tested, 61% active. shares compounds with MCL1-BIM inh. GST-MCL1 / FITC-Bim-BH3 fluorescence polarization. inhibition, % at 10.9 µM;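 active = inhibition above the average of all tested compounds plus 3 SD, cut at about 40% in these data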;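 also: 0% = DMSO wells and 100% = unlabeled Bim-BH3 control peptide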
The depositor's hits bear a star; ? = inconclusive; / = no result given; + = active, no number. Compounds with a hit are over-represented: about 1.9% of the library has one in this group of screens.

SMILES	MEX-5 binding	GLD-1 RNA inh	CR mimetic SO	LANA-H2B inh	MCL1-BIM inh	BCLXL inh	BCLXL inh confirm	MCL1 BIM confirm
CC(C)c1ccc(/C=C/C(=O)NC(=S)NN2CCOCC2)cc1	/	/	66.9	-3.9	/	/	/	/
O=C(NC1CCCC1)c1ccc2nc(-c3ccco3)c(-c3ccco3)nc2c1	/	9.2	96.9	-0.3	64.0*	40.8*	40.1*	76.2*
CCN(C(=O)C(C)N1C(=O)/C(=C/c2ccco2)SC1=S)C1CCS(=O)(=O)C1 (stereo unspecified)	-0.8	11.6	102.4	1.2	58.8*	33.0*	24.8	56.5*
O=C(COC(=O)c1cc(-c2cccc3ccccc23)nc2ccccc12)NC1CCS(=O)(=O)C1 (stereo unspecified)	-16.3	97.4*	127.8	0.7	185.3*	151.8*	63.3*	80.3*
CC1=C/C(=C/N(C)c2ccccc2)C(=O)S1	-9.3	11.4	96.2	0.0	40.9*	29.2	26.7	25.7
c1coc(Cn2nnnc2CN2CCN(C3CCCC3)CC2)c1	-1.1	4.9	94.4	0.0	40.4*	4.5	5.9	1.6
CC(=O)c1ccc(NC(=O)CNCc2cccs2)cc1	2.3	-6.9	95.7	0.0	3.5	-3.2	/	/
O=C(O)c1ccccc1C1=Nc2ccc(O)cc2Oc2cc(O)ccc21	?	134.7*	85.1	16.9*	196.3*	166.7*	141.6*	177.8*
OC(CNCc1ccccc1)COCc1ccc(Cl)cc1 (stereo unspecified)	0.5	5.8	110.9	2.6	-3.5	3.1	/	/
Cc1cc(=O)c2c([nH]1)c(C)cc1[nH]c(C)c(C)c12	/	67.9*	95.7	1.8	99.9*	100.7*	26.9	26.8
COc1ccc(C(C)=O)c2c(O)cccc12	-2.4	7.3	98.9	0.5	-8.9	0.3	/	/
CC(NC(=O)c1ccncc1)c1ccc(Br)cc1 (stereo unspecified)	-6.2	5.8	114.6	-19.3	1.1	1.0	/	/
CC(=O)N1CCC2(CC1)C(C#N)=C(N)OC1=C2C(=O)CC(C)(C)C1	-1.9	2.8	95.2	-3.2	-1.2	0.0	/	/
Cc1cc2n(c1)CCn1c(C)ccc1-2	0.3	20.7	113.1	1.5	98.8*	78.5*	91.7*	134.8*
COC(=O)CSc1nc(NC(C)(C)C)nc(N(C)C)n1	2.0	1.7	91.0	2.0	2.5	5.6	/	/
Cc1cc(C(=O)CSc2nnnn2C)c(C)n1-c1ccc2c(c1)OCCO2	-4.6	6.0	91.1	0.2	-0.8	2.2	/	/
COc1cccc(CN2C(=O)c3cccc(N)c3C2=O)c1	-21.4	43.6*	92.8	4.9	57.7*	50.2*	33.1*	53.3*
Nc1cccnc1Oc1ccccc1F	-3.0	1.3	81.0	1.7	7.4	7.0	/	/
O=c1oc2ccccc2nc1/C=C(\O)c1ccccc1	9.8	10.1	95.0	2.6	6.0	3.1	/	/
O=C(Cc1ccsc1)OCC(=O)c1ccccc1	/	0.2	126.6	-0.8	/	/	/	/
Cc1ccc(NS(=O)(=O)c2cccc(C(=O)NCC(c3ccc(F)cc3)N3CCOCC3)c2)cc1 (stereo unspecified)	0.0	2.0	104.5	/	-3.1	1.7	/	/
Cc1oc2c(cc(NS(=O)(=O)c3ccc(C(C)C)cc3)c3ccccc32)c1C(=O)O	-21.7	32.3*	115.7	26.2*	75.0*	69.4*	109.5*	137.5*
CC(=O)C[C@H](O)CC(=O)[C@@H]1OC(=O)CCCCCc2ccccc21	/	-0.4	101.6	0.6	/	/	/	/
COc1ccc(S(=O)(=O)N2CCOCC2)cc1NC(=O)CSc1nnc2n1CCCCC2	/	2.3	84.8	-1.3	/	/	/	/
N#Cc1c(N2CCCC(O)C2)nc(N)c2c(N)nc3c(c12)CC(=O)N3C12CC3CC(CC(C3)C1)C2 (stereo unspecified)	/	12.1	94.7	0.5	54.4*	28.4	18.2	22.3
SMILES	MEX-5 binding	GLD-1 RNA inh	CR mimetic SO	LANA-H2B inh	MCL1-BIM inh	BCLXL inh	BCLXL inh confirm	MCL1 BIM confirm
O=C1c2cccc3c([N+](=O)[O-])ccc(c23)C(=O)N1O	-13.1	15.4	82.5	0.6	48.3*	57.1*	43.3*	58.2*
O=C(COc1ccc(F)cc1Br)NCCCN1CCCC1=O	/	2.4	99.6	3.6	/	/	/	/
Cc1cc2ccccc2n1CCNC(=O)C(C)C	0.2	96.4*	102.0	-0.2	84.4*	75.5*	25.0	35.0
O=C(NCCO)c1ccc2nc(-c3ccco3)c(-c3ccco3)nc2c1	-38.7*	20.6	97.0	-2.4	56.5*	42.9*	59.6*	77.4*
COc1ccc(S(=O)(=O)N2CCCCC2)cc1NC(=O)CCOc1cc(C)ccc1C	/	9.6	107.9	-1.5	3.1	3.5	/	/
O=C(CN1CCN(S(=O)(=O)c2ccc(F)cc2)CC1)Nc1ccc(F)cc1F	1.1	2.0	97.3	-12.1	174.4*	4.3	2.7	0.6
COCCNc1c(-c2ccc(OC)cc2)nc2ccc(Cl)cn12	-13.8	22.7	106.5	5.5	23.3	23.9	/	/
COc1cccc(-c2nnc(NC(=O)c3cccc(F)c3)o2)c1	-0.6	-5.0	128.1	0.0	-4.0	0.8	/	/
COc1cc(/C=C2\CCc3c2nc2ccccc2c3C(=O)O)cc(OC)c1OC	-25.8*	1.8	104.9	1.1	75.9*	20.2	29.8	75.2*
COc1ccc(C(=O)OCC(N)=O)cc1[N+](=O)[O-]	2.1	4.5	95.9	6.9	8.8	6.5	/	/

Compound activity (PubChem BioAssay)
